High-throughput results as filed in PubChem BioAssay.
The list is not random: actives were taken first. Their share in the collection is about 4.6%.
D1 antagonist = human D1 dopamine receptor antagonism. P21728. HEK293 TREx D1 cells, calcium flux, dopamine EC80; stronger effect = lower value. activity change, negative = inhibition, % at 10 µM. hit rate 3.2% among 360,000. AID 504652; in the data active = activity change below about -30%
Target sequence (P21728 whole entry, looked up): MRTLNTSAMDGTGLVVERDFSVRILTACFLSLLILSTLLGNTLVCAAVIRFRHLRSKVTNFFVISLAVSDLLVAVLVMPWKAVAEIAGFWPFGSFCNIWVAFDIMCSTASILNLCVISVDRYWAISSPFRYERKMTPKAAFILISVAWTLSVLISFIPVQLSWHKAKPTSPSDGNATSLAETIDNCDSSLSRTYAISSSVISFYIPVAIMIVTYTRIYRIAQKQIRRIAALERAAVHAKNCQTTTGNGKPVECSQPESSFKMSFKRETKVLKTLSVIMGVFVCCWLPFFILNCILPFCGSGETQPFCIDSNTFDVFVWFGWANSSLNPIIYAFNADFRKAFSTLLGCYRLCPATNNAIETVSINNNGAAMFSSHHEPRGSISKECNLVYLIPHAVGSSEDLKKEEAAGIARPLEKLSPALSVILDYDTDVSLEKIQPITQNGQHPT
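Allosteric or orthosteric antagonism assessed as attenuation of the calcium response to EC80 dopamine, added 180 s after compound, in induced HEK293 Trex D1 cells loaded with no-wash calcium dye.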
D1 agonist = human D1 receptor agonism. P21728. HEK293 T-REx D1 cells, calcium flux, agonist mode. activation, % at 2 µM. hit rate 1% among 360,000. AID 504660
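Tetracycline-induced HEK293 TREx D1 cells, force-coupled to calcium signalling, were dye-loaded with a no-wash calcium kit. Compound was pin-added after a 10 s baseline. Fluorescence was read kinetically at 1 cycle/s for 180 s, with calcium rises flagged as agonism.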
TRHR enhancer = allosterically enhances the human TRH receptor; P34981; TRHR cells, fluo-8 calcium fluorescence, EC20 TRH enhancement; enhancement, % at 2 µM; hit rate 0.66% among 360,000; AID 493056; in the data active = enhancement above about 30%
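TRHR-expressing cells loaded with fluo-8 calcium dye were read kinetically (ex 480/em 530) during compound addition, then stimulated with an EC20 of TRH (10 nM final). Enhancement of the Gq-mediated intracellular calcium response was scored.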
D1 potentiator = enhances dopamine response at the human D1 receptor; potentiation, % at 10 µM; P21728; hit rate 0.036% among 360,000; HEK293 TREx D1 cells, calcium flux, dopamine EC20 potentiation; in the data active = potentiation above about 30%
TRHR agonist = activates the human TRH receptor. AID 493084. activation, % at 2 µM. P34981. TRHR cells, calcium flux fluo-8, FDSS agonist mode. hit rate 0.18% among 360,000
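Steps: seed TRHR cells overnight; add fluo-8 no-wash Ca dye, RT 30 min–1.5 h; record 10 s baseline; pin-transfer compounds; monitor fluorescence 1 cycle/s for the agonist window. Calcium increases flag candidate agonists.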
Numbers stand for hits; 0 = inactive; - = no result shown; ! = not active in a repeat. Rule as the data show it, unless noted: active = activation above about 30%; inactive = the rest.

SMILES | D1 antagonist | D1 agonist | TRHR enhancer | D1 potentiator | TRHR agonist
CCC(=O)Oc1ccc2c(c1)O/C(=C\c1ccco1)C2=O | 0 | 43 | 0 | 0 | 0
O=C(COC(=O)/C=C/c1cccc([N+](=O)[O-])c1)Nc1ccc(Cl)cn1 | -49.3 | 0 | 0 | 0 | 0
Cc1sc2ncn(CC(=O)NCC(=O)N(C)Cc3ccccc3)c(=O)c2c1C | 0 | 0 | 0 | 0 | 0
CC(C)Oc1ccc(CNC(=O)CN2C(=O)c3cccnc3Oc3ccc(Cl)cc32)cc1 | 0 | 0 | 0 | 0 | 0
Cc1[nH]c(C(=O)N/N=C/c2ccc(C(=O)O)cc2)c(C)c1C(=O)N/N=C/c1ccc(C(=O)O)cc1 | 0 | 0 | 0 | 0 | 0
COc1ccc(OC)c(NC2=NC3(CCCC3)N=C(N)N2)c1 | -56.8 | 0 | 0 | 0 | 0
CS(=O)(=O)N1CCc2cc(S(=O)(=O)NCCNS(=O)(=O)c3ccc4c(c3)CCN4S(C)(=O)=O)ccc21 | 0 | 0 | 0 | 0 | 0
Cc1cnc2c(c1SCC(=O)Nc1ccc(F)cc1F)c(=O)n(C)c(=O)n2C | - | 0 | 0 | 0 | 0
COc1cccc(CNC(=O)C2CCN(c3ncnc4c3nc3n4CCCCC3)CC2)c1 | 0 | 0 | 0 | 0 | 0
Cc1occc(=O)c1OC(=O)Nc1ccc(Cl)c(Cl)c1 | -47.3 | 0 | 0 | 0 | 0
CCc1ccccc1NC(=O)C1(C)Cc2ccccc2C(=O)O1 (stereo unspecified) | 0 | 0 | 0 | 0 | 0
Cc1cc2cc(C(c3nnnn3C3CCCC3)N(Cc3cccnc3)Cc3ccco3)c(=O)[nH]c2cc1C (stereo unspecified) | -39 | 0 | 0 | 0 | 0
O=C(NCCN1CCN(c2ccccc2F)CC1)C1c2ccccc2C(=O)N2CCc3ccccc3C12 (stereo unspecified) | -44 | 0 | 0 | 0 | 0
CCC(C)(C)c1ccc(OCCCC[n+]2ccccc2)c(C(C)(C)CC)c1 | 0 | 166 | 0 | 0 | 0
O=S(=O)(c1ccc2c(c1)OCCO2)C1CCN(S(=O)(=O)c2c(F)cccc2F)CC1 | 0 | 0 | 0 | 0 | 0
COc1ccc(NC(=O)COc2ccc(-c3nn(C)c(=O)c4ccccc34)cc2)cc1 | -39.8! | 0 | 0 | 0 | 0
Cc1cc(-c2ccc(C)c(S(=O)(=O)Nc3cccc(C#N)c3)c2)on1 | 0 | 0 | 0 | 0 | 0
COc1ccc(OC)c(NC(=O)CCN2CCN(c3ccccc3OC)CC2)c1 | -63.7 | 0 | 0 | 0 | 0
O=C1NC(=Nc2ccccc2)/C(=C/c2ccco2)S1 | -37 | 0 | 0 | 0 | 0
O=C(COC(=O)CNC(=O)c1cccc(F)c1)NCCC1=CCCCC1 | 0 | 0 | 0 | 0 | 0
Clc1nc(-c2n[nH]nc2Cl)n[nH]1 | -31 | 0 | 0 | 0 | 0
CCOc1ccc(CN(C)c2ccc(S(=O)(=O)N3CCN(C)CC3)cc2[N+](=O)[O-])cc1OC | -45 | 0 | 0 | 0 | 0
Cc1onc(-c2ccccc2Cl)c1C(=O)Nc1nnc(-c2cccc([N+](=O)[O-])c2)s1 | 0 | 41 | 0 | 0 | 0
CCNc1oc(/C=C/c2ccc(OCC)cc2)nc1C#N | 0 | 0 | 0 | 0 | 0
COc1ccc(CCNC(=O)c2cc(S(=O)(=O)N(C)c3ccccc3)ccc2Cl)cc1 | -56.1 | 0 | 0 | 0 | 0
SMILES | D1 antagonist | D1 agonist | TRHR enhancer | D1 potentiator | TRHR agonist
O=C(Cn1c(=O)c(C(F)(F)F)nc2ccccc21)Nc1cccc(Br)c1 | 0 | 0 | 0 | 0 | 0
O=C(NCc1ccc(Cl)cc1)c1ccc(CNS(=O)(=O)c2ccc(F)cc2)cc1 | 0 | 0 | 0 | 0 | 0
Cc1cc(C)n(-c2ccc(NC(=O)C3CCN(Cc4cnc(C)s4)CC3)cc2)n1 | 0 | 0 | 0 | 0 | 0
CCOc1cccc2sc(N(CCN(C)C)C(=O)c3cc4ccccc4cc3OC)nc12 | -70.4 | 32.8 | 0 | 0 | 0
Cc1ccc(CN2CCC(c3nc4ccc(Cl)cc4[nH]3)CC2)cc1 | -30.8 | 0 | 0 | 0 | 0
CC(C)NS(=O)(=O)c1ccc(N2C(=O)c3ccccc3C2=O)cc1 | -33 | 0 | 0 | 0 | 0
COc1ccc(-c2nnc(SCC(=O)Nc3ccc(C(C)=O)cc3)nc2-c2ccc(OC)cc2)cc1 | -70 | 0 | 0 | 0 | 0
Cc1cc(C)c(-n2nnnc2SCC(=O)c2cccs2)c(C)c1 | -42.3 | 0 | 0 | 0 | 0
COC(=O)c1cccc(C23CC4(C2)[C@H](CN(Cc2ccc(-c5ccccc5)cc2)[C@@H]4c2ccccc2)C3c2ccc(Cl)nc2)c1 (stereo partly specified) | -36 | 0 | 0 | 0 | 0
CC1=C(C(=O)N2CCc3ccccc32)C2(CCC(C)CC2)OC1=O (stereo unspecified) | -78 | 0 | 0 | 0 | 0
CCOCCCNC(=O)NC(C)c1c(-n2cccc2)sc2c1CCN(CC)C2 (stereo unspecified) | 0 | 0 | 0 | 0 | 0
COc1ccc(C)cc1Nc1n[n+](-c2ccccc2)c(-c2ccc(NC(C)=O)cc2)s1 | -31.3 | 0 | 0 | 0 | 0
Cc1ccc(OC(=O)C2c3ccccc3Oc3ccccc32)cc1C | 0 | 32 | 0 | 0 | 0
COc1ccccc1C(=O)Oc1c(Sc2ccccc2)c(C)nn1C(C)(C)C | 0 | 0 | 0 | 0 | 0
Cc1ccc2c(c1)-c1nc(-c3ccc4c(c3)NC(=O)CO4)cc(-c3ccc(F)cc3)c1CO2 | 0 | 0 | 0 | 0 | 0
Cc1c2cnn(CC(=O)NC(C)C)c(=O)c2c(C)n1Cc1ccccc1Cl | -31.5 | 0 | 0 | 0 | 0
CC(C)Cc1ccc(C(=O)Nc2ccc(Cc3ccncc3)cc2)o1 | 0 | 0 | 38 | 0 | 0
C/C(=N\OCC(=O)OCC(=O)N(C)c1ccccc1)c1ccc2c(c1)OCO2 | 0 | 0 | 0 | 0 | 0
O=[N+]([O-])c1ccc(OCCCCCN2CCOCC2)cc1 | 0 | 0 | 0 | 0 | 0
CNC(=O)/C(C#N)=C/c1cn(CC(=O)NCc2ccco2)c2ccccc12 | 0 | 0 | 0 | 0 | 0
O=C(CNC(=O)Cc1ccccc1)NCC(=O)OCc1ccc(C(=O)c2ccccc2)cc1 | -63 | 0 | 0 | 0 | 0
CN(C)c1ccc(CNC(=O)c2cnc3sc(N4CCOCC4)nn3c2=O)cc1 | 0 | 0 | 0 | 0 | 0
CCCC(=O)Nc1nc2c(s1)CC(C(C)(C)C)CC2 (stereo unspecified) | 0 | 0 | 0 | 0 | 0
C=Cc1ncc(OC)c2c1[nH]c1ccccc12 | -55 | 0 | 0 | 0 | 0
O=C(CC1C(=O)NCCN1CCCc1ccccc1)NCCc1ccccc1F (stereo unspecified) | 0 | 34 | 0 | 0 | 0
SMILES | D1 antagonist | D1 agonist | TRHR enhancer | D1 potentiator | TRHR agonist
COc1cccc(-c2csc(N3CCN(CC(=O)Nc4ccc5c(c4)OCO5)CC3)n2)c1 | 0 | 0 | 0 | 0 | 0
Cn1nc(C(F)(F)F)c2cc(NC(=O)OCc3ccc(F)cc3)sc21 | 0 | 0 | 0 | 0 | 0
Brc1ccc(CNCc2cccs2)cc1 | 0 | 0 | 0 | 0 | 0
Cc1oc(C)c(C(=O)O)c1COc1ccc(C(=O)O)cc1 | 0 | 0 | 0 | 0 | 0
CCN(Cc1ccccc1)C(=O)Cn1c(=O)n(-c2ccc(C)c(C)c2)c(=O)c2c(C)c(C)sc21 | 0 | 0 | 0 | 0 | 0
Clc1ccc(Cl)c(OCCCCNCc2ccccc2)c1 | -58 | 81 | 0 | 0 | 0
CCOc1ccc(NC(=O)c2c(NCc3ccc(C)o3)sc3c2CCCCC3)cc1 | 0 | 0 | 0 | 0 | 0
O=C(Nc1ccc(Br)cc1)N1CCC(CN2CCCC2)CC1 | 0 | 0 | 0 | 0 | 0
